Measured values from PubChem BioAssay (NCI).
About 83,000 compounds went through this panel and 20% of them were active in at least one assay; those are over-represented in the sample as a whole.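 Plates (96-well) were seeded with cells, treated with compound at one concentration, and incubated for 48 hours before percent growth was determined.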 Values without a mark were called inactive. The source made the active and inactive calls. Rule for the calls: active = growth percent below 10; inactive = the rest.

Columns and labels:
Assay in all cases: NCI-60 one-dose screen, 48 h (100 = growth as untreated, 0 = no growth, -100 = all killed)
Details in all cases: 10 µM unless noted
[1] = tested on: NCI-H23 lung
[2] = tested on: NCI-H226 lung
[3] = tested on: NCI-H322M lung
[4] = tested on: HOP-62 NSCLC
[5] = tested on: NCI-H460 lung
[6] = tested on: HOP-92 NSCLC
[7] = tested on: NCI-H522 lung
[8] = tested on: A549/ATCC NSCLC
[9] = tested on: 786-0 renal
[10] = tested on: COLO 205 colon
[11] = tested on: DU-145 prostate
[12] = tested on: K-562 leukemia
[13] = tested on: MALME-3M melanoma
[14] = tested on: MDA-MB-231 breast
[15] = tested on: RXF 393 renal
[16] = tested on: SF-268 CNS
[17] = tested on: SF-295 CNS
[18] = tested on: SF-539 CNS
[19] = tested on: UACC-257 melanoma
[20] = tested on: M14 melanoma

Structure (SMILES) | growth [1] | growth [2] | growth [3] | growth [4] | growth [5] | growth [6] | growth [7] | growth [8] | growth [9] | growth [10] | growth [11] | growth [12] | growth [13] | growth [14] | growth [15] | growth [16] | growth [17] | growth [18] | growth [19] | growth [20]
COC(=O)Cn1c2c(c3c(OC)cccc31)C(=O)c1ccccc1-2 | 91.2% | 91.4% | 113% | 87% | 112% | 70.3% | 101% | 100% | 86.6% | 104% | 104% | 91.7% | 95.5% | 98.5% | 114% | 97% | 107% | 101% | 101% | 103%
COCCOC(C)C(/C=N/NC(N)=S)=N/NC(N)=S (stereo not given) | 49.8% | 72.2% | 89.8% | 72.4% | 85.8% | 101% | 94.5% | 78.3% | 99.3% | 90.6% | 102% | 37.6% | 94.3% | 68% | 97.2% | 83.4% | 76.2% | 91.9% | 34.5% | 65.5%
CC1(C)N=C(N)N=C(N)N1c1cc(Cl)ccc1Cl | 74.4% | 94.3% | 119% | 92.8% | 32.3% | 94% | 52.7% | 86.7% | 110% | 87.5% | 6.66% (active) | 71.2% | 125% | 92.6% | 78.7% | 75.1% | 51.5% | 85.8% | 94.7% | 94%
COC12C=C/C(=C(/C(=O)OCc3csc(SC)n3)C(=O)CCCCCCCCC3(OC)C=C/C(=C(/C(=O)OCc4cnc(SC)s4)C(=O)CCCCCCCC1)O3)O2 (stereo not given) | 15.7% | 12% | 46.5% | 58.7% | 27.2% | 78.2% | 24.2% | 39.8% | 35.1% | 25.5% | 50.3% | 25.3% | -1.67% (active) | 19.1% | -35.4% (active) | 44.7% | 14.8% | 27.4% | 56.8% | 12%
C=C(C)[C@@H]1CC[C@]2(CO)CC[C@]3(C)[C@H](CC[C@@H]4[C@@](C)(CCCN)[C@H](C(=C)C)CC[C@]43C)[C@@H]12 | -70.1% (active) | 13.1% | -53.9% (active) | -62.8% (active) | -93.8% (active) | -41% (active) | -48.6% (active) | -68.8% (active) | -98.5% (active) | -58% (active) | -44.8% (active) | -5.14% (active) | -94.7% (active) | -96.3% (active) | -85.3% (active) | -41.9% (active) | -75.5% (active) | -97.1% (active) | -78.9% (active) | -74.9% (active)
CCN1C(=O)N(CC)C2C1NN=c1s/c(=C\c3ccc(OC)cc3)c(=O)n12 (stereo not given) | 32.2% | 60.5% | 45.9% | 37.1% | 4.22% (active) | 33% | -9.26% (active) | 10% | 20.8% | -7.08% (active) | 6.18% (active) | 8.38% (active) | 40.2% | 16.3% | 33.9% | 49.4% | 13.2% | -21.4% (active) | 56.3% | 6.11% (active)
Cc1ccc(C2CC(c3cccc(Nc4ccncc4)c3)=Nc3c(N)nc(N)nc3N2)cc1 (stereo not given) | 56% | 88.9% | 67.4% | 86.4% | 23.1% | 49.8% | 75.7% | 28.3% | 36.4% | 52.3% | 70.9% | 21.3% | 78.7% | 66.1% | 55.6% | 63.1% | 67% | 67.9% | 63.7% | 42.3%
Nc1ncccc1O | 78% | 94.1% | 98.8% | 99.5% | 49.3% | 105% | 61.4% | 77.9% | 111% | 92.6% | 22.8% | 67.6% | 131% | 117% | 76.1% | 96% | 82.4% | 106% | 91.3% | 102%
